FLuc counter = inhibits or activates purified firefly luciferase, miR-21 counter-screen; P08659; purified FLuc, Km substrates, luminescence inhibition; Potency, µM (top dose mostly 57.5 µM), without a hit: at the top dose activity change, negative = inhibition, hits mostly inhibitors; 360,000 tested, 6.9% active; AID 588342;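 also: plate controls were vehicle for no effect and reference inhibitor for full effect; nearly all actives have a fitted effect of over 55% in size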
Target sequence (P08659 whole entry, looked up): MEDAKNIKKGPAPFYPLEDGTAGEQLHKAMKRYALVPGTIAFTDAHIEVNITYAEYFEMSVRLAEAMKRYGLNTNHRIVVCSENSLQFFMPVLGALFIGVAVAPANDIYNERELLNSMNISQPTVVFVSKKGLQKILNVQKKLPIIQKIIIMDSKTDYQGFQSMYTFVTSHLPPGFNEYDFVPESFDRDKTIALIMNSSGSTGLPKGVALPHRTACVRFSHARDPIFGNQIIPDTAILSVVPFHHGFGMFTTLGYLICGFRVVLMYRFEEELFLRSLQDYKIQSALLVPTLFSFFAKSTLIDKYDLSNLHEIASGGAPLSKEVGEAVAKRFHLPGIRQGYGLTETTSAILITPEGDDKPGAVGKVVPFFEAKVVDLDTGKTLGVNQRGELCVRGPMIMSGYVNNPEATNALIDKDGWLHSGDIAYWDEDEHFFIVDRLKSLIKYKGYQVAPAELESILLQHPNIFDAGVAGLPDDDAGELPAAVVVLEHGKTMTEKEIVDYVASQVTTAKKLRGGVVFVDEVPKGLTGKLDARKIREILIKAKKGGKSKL
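Purified P. pyralis luciferase (10nM final) with 10uM D-luciferin and 10uM ATP (Km levels) in 50mM Tris acetate pH 7.5, 10mM Mg acetate, 0.01% Tween-20, 0.05% BSA; qHTS 6-point titration, ~60 µM downward; luminescence read.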
KinaseGlo FLuc = counter-screen: inhibitors of Kinase-Glo firefly luciferase. Potency, µM (highest dose often 38.3 µM), for inactives: at the top dose activity change, negative = inhibition, most hits filed as inhibitors. 200,000 tested, 0.28% active. Kinase-Glo luciferase, ATP luminescence, 8 min; also: % is scaled to controls: 0 for no effect and ±100 for the full control effect; nearly all actives have a fitted effect of over 60% in size
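Kinase-Glo luciferase light output from ATP and luciferin was measured with 10 uM ATP, within the enzyme's linear range. Buffer: 50 mM imidazole pH 7.2, 50 mM KCl, 7 mM MgCl2, 0.01% Tween 20, 0.05% BSA; luminescence read after 8 min at ambient temperature.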
Rab9 promoter act = activates the Rab9 promoter; Huh7 Rab9 promoter-luciferase reporter, luminescence, 24 h; Potency, µM (series often up to 9.22 µM), for the others: at the highest dose activation, negative = inhibition, hits mostly activators; 320,000 tested, 2.8% active; AID 485297; also: % of control where 0% means no effect; nearly all actives have a fitted effect of over 60% in size
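Stable Rab9-luc Huh7, 1500 cells/well, 2 h settle; cmpd in DMSO, 24 h, 37 °C/5% CO2; luciferase reagent 10 min RT; luminescence.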
NPC1 promoter act = activators of NPC1 promoter | Huh7 NPC1 promoter luciferase reporter, 24 h | Potency, µM (top dose mostly 9.22 µM), inactives show top-dose activation, most hits filed as activators | 320,000 tested, 2.4% active; also: % of control where 0% means no effect; nearly all actives have a fitted effect of over 60% in size
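Luminescence from an NPC1 promoter-driven luciferase reporter in stably transfected Huh7 cells was measured after 24 h compound treatment at 37 °C, followed by 10 min ambient incubation with luciferase detection reagent.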
SMN2 splice enh = enhancers of SMN2 splice variant expression. HEK293 SMN2-luciferase splicing reporter, luminescence, 30-36 h. Potency, µM (series often up to 46.1 µM), for inactives: at the highest dose activity change, positive = activation, most hits filed as activators. 210,000 tested, 2.8% active. AID 1458; also: % of control where 0% means no effect; nearly all actives have a fitted effect of over 55% in size
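HEK293 cells carry an SMN2 minigene-luciferase reporter in which exon 7 inclusion puts luciferase in frame. Cells were seeded at 2000 cells/well, attached for 10-12 hours, then exposed to compounds for 30-36 hours at 37C before ONE-Glo luminescence.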
ELG1 genotox = induces genotoxicity in HEK293T cells with luciferase-tagged ELG1; HEK293T ELG1-luciferase reporter, luminescence, 16 h; Potency, µM (highest dose often 46 µM), for the others: top-dose activity change, positive = activation, actives largely listed as activators; 330,000 tested, 1.3% active; also: % of control where 0% means no effect; nearly all actives have a fitted effect of over 60% in size
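Reporter readout depends on ELG1 protein level, which increases with genetic stress. After 16 hr compound exposure at 37 °C, luciferase activity was quantified using ONE-Glo.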
* = called active by the depositor; [ ] = remark or other dose. A selection: hits, their analogues and other compounds. The true share with any hit is near 7.4%. Calls follow the shape of the dose curve; as a rule, active = well fitted curve in the direction sought with a large enough effect; inconclusive = small, poorly fitted or top-dose-only effect, or another doubt; inactive = no such curve, though single readings can be large; an effect the other way counts as inactive or inconclusive. Potency is read from the fitted curve at half-maximal effect.

Screening O=C(Cc1ccc(Cl)cc1)NCC(c1cccs1)S(=O)(=O)c1ccc(F)cc1 (stereo not given) returned FLuc counter -11%.
`O=C(Nc1ccccc1)O/N=C/c1ccc(F)cc1` gave FLuc counter 2.4µM*, Rab9 promoter act 0.79µM*, NPC1 promoter act 0.63µM* and ELG1 genotox inconclusive.
For Cc1cc(Nc2ccccc2)nc2cc(O)ccc12 the results were FLuc counter 17µM*, KinaseGlo FLuc -1%, Rab9 promoter act -7%, NPC1 promoter act -3%, SMN2 splice enh -6% and ELG1 genotox 3%.
CC(=O)c1c(CC(=O)O)[nH]n(-c2nc3ccccc3s2)c1=O was read as FLuc counter 12µM*, KinaseGlo FLuc 6.3µM*, Rab9 promoter act inconclusive, NPC1 promoter act 21%, SMN2 splice enh -22% and ELG1 genotox 10%.
For CCc1nnc(NC(=O)CC(=O)Nc2ccccc2C(=O)O)s1 the results were FLuc counter 15µM*, KinaseGlo FLuc -5%, Rab9 promoter act inconclusive, NPC1 promoter act 18%, SMN2 splice enh -11% and ELG1 genotox 1%.
For COc1ccc(CC(NC(=O)c2ccccc2)C(=O)NCC(=O)O)cc1 (stereo not given) the results were FLuc counter 0%, KinaseGlo FLuc 2%, Rab9 promoter act 2%, NPC1 promoter act 1%, SMN2 splice enh -18% and ELG1 genotox 0%.
For CC(=O)c1cccc(NC(=O)NCc2ccc3c(c2)OCO3)c1 the results were FLuc counter inconclusive, Rab9 promoter act 21%, NPC1 promoter act 28% and ELG1 genotox -7%.
Screening CO[C@@H]1/C=C\O[C@]2(C)Oc3c(C)c(O)c4c(O)c(cc(O)c4c3C2=O)NC(=O)/C(C)=C\C=C/[C@H](C)[C@@H](O)[C@H](C)[C@H](O)C(C)[C@H](OC(C)=O)[C@@H]1C (stereo not given in full) returned KinaseGlo FLuc 0%[7.66 µM] and SMN2 splice enh 4%[9.22 µM].
For CCc1ccc(NC(=O)c2cnccn2)cc1 the results were FLuc counter 5.4µM*, Rab9 promoter act 1.3µM*, NPC1 promoter act 1.3µM* and ELG1 genotox inconclusive.
`CC(=O)Oc1ccc(/C=C2/Oc3ccccc3C2=O)cc1` gave FLuc counter 3.8µM*, Rab9 promoter act 13%, NPC1 promoter act 17% and ELG1 genotox inconclusive.
For COC(=O)C1=C(C)NC(=O)/C1=C\c1cc(C)n(-c2ccccc2F)c1C the results were FLuc counter 12µM*, KinaseGlo FLuc 1%, Rab9 promoter act 22%, NPC1 promoter act 11%, SMN2 splice enh 25µM* and ELG1 genotox -5%.
`CC(=O)OCC(=O)Nc1ccc(SC(F)F)cc1` gave FLuc counter inconclusive, KinaseGlo FLuc -3%, Rab9 promoter act 5%, NPC1 promoter act -2%, SMN2 splice enh 21% and ELG1 genotox 0%.
For O=C(CCCCn1c(=O)c2ccccc2n(Cc2cccc(Cl)c2)c1=O)NCc1ccc2c(c1)OCO2 the results were FLuc counter -3% and SMN2 splice enh 8%.
CCSc1nnc(NC(=O)c2csc(C)c2)s1 was read as FLuc counter -17%, KinaseGlo FLuc 2%, Rab9 promoter act 2.2µM*, NPC1 promoter act 2.8µM*, SMN2 splice enh 14µM* and ELG1 genotox inconclusive.
For CC(=O)N1CCc2cc(Br)cc(S(=O)(=O)CCC(=O)Nc3ccc(C)cc3Cl)c21 the results were FLuc counter 1% and SMN2 splice enh 13%.
Screening CCOC(=O)C(C)N1C(=O)S/C(=C/c2cc(C)n(-c3ccncc3)c2C)C1=O (stereo not given) returned FLuc counter inconclusive, KinaseGlo FLuc -1%, Rab9 promoter act 21%, NPC1 promoter act 0%, SMN2 splice enh -20% and ELG1 genotox -5%.
`CC(=O)N=C(N)Sc1nc2ccccc2[nH]1` gave FLuc counter 15µM*, KinaseGlo FLuc -11%, Rab9 promoter act 4µM*, NPC1 promoter act 2.5µM*, SMN2 splice enh 13µM* and ELG1 genotox inconclusive.
CCn1cnc2c(=O)oc3ccc(S(=O)(=O)N4CCN(c5cc(C)ccc5C)CC4)cc3c21 was read as FLuc counter -2% and SMN2 splice enh 5%.

Screening results (PubChem BioAssay)
